Assay results reported in PubChem BioAssay AID651692 (Broad Institute, 2012).
Entries with a potency or affinity are not part of this list. The source made the active and inactive calls.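 The calls were made as follows: active = fitted half-maximal concentration for loss of cell signal no higher than twice the top valid tested concentration; inconclusive = flat curve at 30 to 70% inhibition, or poor fit; inactive = flat within 30%, signal rise, or potency above limit.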

experiment: cytotoxicity toward MDA-MB-231 breast cancer cells – cell-based, CellTiter-Glo luminescence, cherry-pick, cytotoxicity control for RAD54 inhibitor project, dose response (AID 651692); settings: MDA-MB-231 viability, 24 h; series mostly up to 26 µM; activity change, negative = growth inhibition: at the top concentration;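 also: 0% = median of sample compound wells and -100% = staurosporine control wells; more negative values mean stronger loss of viable cell signal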

| SMILES | activity change, negative = growth inhibition |
| --- | --- |
| Nc1ccnn1C1CCNCC1 | 2.95% (inactive) |
| COc1ccc2c(c1)[nH]c1c(C)nccc12 | -8.19% (inactive) |
| CN1CCN(c2cc(N3CCNCC3)ccc2[N+](=O)[O-])CC1 | 5.42% (inactive) |
| O=C(NC1CN2CCC1CC2)c1cc(Cl)c([N+](=O)[O-])c2nc[nH]c12 (stereo not drawn) | -4.87% (inactive) |
| Nc1ccc(CCN2CCCC2)cc1 | 3.15% (inactive) |
| CN1CCN(c2ccc(N)cc2)CC1 | -5.01% (inactive) |
| Cc1nccc2c1[nH]c1ccccc12 | 0.422% (inactive) |
| CN1CCC(N(C)c2nc(-c3ccccc3)nc3ccccc23)CC1 | -4.35% (inactive) |
| Nc1ccc(C2(c3ccc(N)cc3)CN3CCC2CC3)cc1 | 3.5% (inactive) |
| CCNCCNc1ccc([N+](=O)[O-])c2cccnc12 | -2.9% (inactive) |
| Cc1ccc(-c2nc(N(C)C3CCN(C)CC3)c3ccccc3n2)cc1 | -10.9% (inactive) |
| CC(Cc1ccccc1)NCC(=O)Nc1cc(N(C)C)nc2ccccc12 (stereo not drawn) | 1.39% (inactive) |
| CCN1CCN(c2ccc(N)c(C)c2)CC1 | 0.217% (inactive) |
